RORg inh: inhibitors of mouse ROR gamma transcriptional activity; P51450; Drosophila S2 Gal4-RORgamma UAS-luciferase reporter, 20 h; Potency, µM (top dose mostly 53.6 µM), for the others: top-dose activity change, negative = inhibition, hits mostly inhibitors; 310,000 compounds, 5.4% hits; AID 2551; further: on the % scale 0 is the no-effect control and ±100 the full control effect; nearly all actives have a fitted effect of over 60% in size
Target sequence (P51450 whole entry, looked up, the tested form may be a part): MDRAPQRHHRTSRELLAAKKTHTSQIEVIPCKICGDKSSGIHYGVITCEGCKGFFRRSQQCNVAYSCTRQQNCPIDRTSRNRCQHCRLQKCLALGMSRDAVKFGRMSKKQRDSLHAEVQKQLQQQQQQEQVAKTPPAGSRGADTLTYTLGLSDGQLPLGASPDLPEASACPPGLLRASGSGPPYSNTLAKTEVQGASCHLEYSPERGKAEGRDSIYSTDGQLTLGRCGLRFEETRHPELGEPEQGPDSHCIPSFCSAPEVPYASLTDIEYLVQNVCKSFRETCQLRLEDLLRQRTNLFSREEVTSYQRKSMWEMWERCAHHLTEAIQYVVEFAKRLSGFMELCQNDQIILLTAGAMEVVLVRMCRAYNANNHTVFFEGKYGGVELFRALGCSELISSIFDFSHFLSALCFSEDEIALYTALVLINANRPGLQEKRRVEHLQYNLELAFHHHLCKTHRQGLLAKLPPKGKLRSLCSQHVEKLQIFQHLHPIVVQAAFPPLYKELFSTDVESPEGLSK
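Luminescence from a UAS-regulated Photinus luciferase reporter in stably transfected Drosophila Schneider cells is measured; decreased signal marks ROR gamma inhibition. Fusion expression is induced by 700 uM copper sulfate for 20 hr.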
MCF10A rerep: induces DNA re-replication in MCF 10a normal breast cells; AID 624296; Potency, µM (titrated, usually from 46.1 µM), for inactives: top-dose activity, positive = re-replication, actives largely listed as activators; MCF 10A DNA re-replication, Hoechst nuclear intensity, 48 h; 350,000 compounds, 2.9% hits; further: % of control where 0% means no effect; nearly all actives have a fitted effect of over 50% in size
ELG1 DNA repair: blocks ELG1-dependent DNA repair in HEK293T cells. HEK293T ELG1-luciferase reporter, luminescence, 16 h; DNA damage induced by 5-fluorouridine. Potency, µM (doses to about 46.1 µM), for inactives: at the highest dose activity change, negative = inhibition, usual class: inhibitors. 330,000 compounds, 2.3% hits. AID 504467; further: on the % scale 0 is the no-effect control and ±100 the full control effect; nearly all actives have a fitted effect of over 55% in size
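5-Fluorouridine DNA damage + compound/DMSO, 2,000 cells/well, 16 h, 37 °C/5% CO2. ONE-Glo, 30 min RT, luminescence. Readout = decrease in reporter signal.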
Gal4-VP16 FLuc: inhibits Gal4-VP16 luciferase reporter, ROR gamma counter-screen; Drosophila S2 Gal4-VP16 UAS-luciferase, luminescence, 20 h; Potency, µM (top dose mostly 53.6 µM), for inactives: at the highest dose activity, negative = inhibition, usual class: inhibitors; 310,000 compounds, 3.5% hits; AID 2546;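 further: Gal4-VP16 expression switched on by copper sulfate through the metallothionein promoter; on the % scale 0 is the no-effect control and ±100 the full control effect; nearly all actives have a fitted effect of over 50% in size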
SW480 rereplic: induces DNA re-replication in SW480 colon adenocarcinoma cells; SW480 DNA re-replication, Hoechst DNA content imaging, 48 h; Potency, µM (highest dose often 46.1 µM), inactives show top-dose re-replication activation, usual class: activators; 340,000 compounds, 1.8% hits; further: % of control where 0% means no effect; nearly all actives have a fitted effect of over 55% in size
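Hoechst fluorescence of nuclei (405 nm excitation, 500-530 nm emission) measured by plate-scanning imager after 48 hr compound exposure at 37 C; re-replication scored as increased number of nuclei with elevated intensity.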
The depositor's hits bear a star; ? = inconclusive; . = no result given; [ ] = another dose, or the depositor's remark. Hits are enriched below; roughly 10% of the tested compounds scored in any of these assays. The call rests on the fitted dose curve; in most records, active means well fitted curve in the direction sought with a large enough effect; inconclusive means small, poorly fitted or top-dose-only effect, or another doubt; inactive means no such curve, though single readings can be large; an effect the other way counts as inactive or inconclusive. Potency means the concentration at half of the fitted maximal effect.

SMILES	RORg inh	MCF10A rerep	ELG1 DNA repair	Gal4-VP16 FLuc	SW480 rereplic
COC(=O)COc1coc(CN2CCN(c3cccc(Cl)c3)CC2)cc1=O	?	20.2%	-2.7%	-8.6%	16.6%
O=C1CCCN2N=C(SCC(=O)Nc3ccc(OC(F)(F)F)cc3)SC2=N1	1.1%	-2.0%	1.3%	1.3%	-8.9%
CCc1cc(=O)oc2c3c(cc(OCC(=O)NCCCOC)c12)OC(C)(C)CC3	1.7%	1.0%	-5.8%	-10.9%	-15.4%
O=C1c2cccc3c(N4CCCCC4)ccc(c23)C(=O)N1c1cccc(O)c1	?	11.6µM*	8.3%	?	?
c1ccc(-c2nc(N3CCNCC3)nc3ccccc23)cc1	-1.4%	0.708µM*	?	-1.7%	23.1µM*
COc1ccc(-c2nc3ccccc3s2)cc1O	10µM*	-6.5%	?	8.91µM*	-40.0%
Cc1nc(-c2coc3c(O)c(O)ccc3c2=O)cs1	4.3%	.	.	-6.3%	.
CN(C)C(=O)c1cc(C(=O)c2ccc(C(F)(F)F)cc2)c[nH]1	41.8%	-1.1%	?	-18.5%	2.4%
COc1ccc([C@H]2CC(=O)C=C(c3cc(C=O)ccc3OC)C2)cc1OC	.	88.9%	?	.	?
CCn1c(=O)c(C(=O)CN(C)CC(=O)Nc2cccc(F)c2)c(N)n(Cc2ccccc2)c1=O	.	6.6%	?	.	3.6%
O=C(Cn1cc([N+](=O)[O-])ccc1=O)N1CCc2ccccc2C1	.	0.8%	0.0%	.	-0.6%
CCOc1ccc(C(=O)NC(=S)Nc2ccc(NC(=O)c3ccco3)c(C)c2)cc1[N+](=O)[O-]	?	5.1%	2.7%	?	-5.1%
COc1cc(NC(=O)c2cc3ccccc3o2)ccc1NC(=O)c1ccco1	-19.5%	?	?	-6.3%	?
O=C(CCN1Cc2ccccc2C1)c1ccc2c(c1)OCCO2	12.6µM*	-3.4%	1.6%	15.8µM*	12.7%
CCOC(=O)c1c(N)sc2c(OCC)c(Br)ccc12	?	?	8.7%	?	20.6µM*
Cn1cnc([N+](=O)[O-])c1Sc1ccc(Br)cc1	?	6.51µM*	5.2%	?	?
COc1ccc(NC(=S)N/N=C2\CC(C)(C)Oc3ccc(O)cc32)cc1	6.31µM*	26.9%	-4.6%	5.62µM*	-6.9%
COc1ccc2cc(C(N)=O)/c(=N\NC(=O)c3ccccc3)oc2c1	12.6µM*	-3.5%	?	?	-5.0%
CC1CCN(C(=S)c2ccc3c(c2)OCO3)CC1	-6.3%	-8.9%	0.8%	0.1%	-10.2%
CCOc1ccc(NC(=O)c2ccco2)cc1	-9.3%[0.365 µM]	5.7%	?	.	-1.7%
CCOC(=O)c1ccc(NC(=O)c2nc[nH]c2C(=O)N[C@@H](Cc2ccccc2)C(=O)OC(C)(C)C)cc1	2.82µM*	-0.8%	23.1µM*	7.08µM*	?
COc1ccc(CN(C)C(=O)/C=C/c2ccc(S(=O)(=O)N3CCOCC3)cc2)cc1F	.	8.1%	23.1µM*	.	-1.6%
C=CCc1cccc(/C=N/NC(=O)CN2CCN(Cc3ccccc3)CC2)c1O	1.12µM*	.	.	10µM*	.
CC(=O)Nc1ccc(S(=O)(=O)Nc2ccccc2N2CCOCC2)cc1	.	17.9%	-18.4%	.	-18.1%
Cc1cc(C(=O)NNC(=O)c2ccc(Cl)cc2)c2ccccc2n1	.	0.9%	-13.2%	.	-0.7%
SMILES	RORg inh	MCF10A rerep	ELG1 DNA repair	Gal4-VP16 FLuc	SW480 rereplic
Cc1ccccc1CSCCNC(=O)c1ccccc1	16.1%	9.2%	3.6%	7.1%	0.8%
CC(=O)C1CCC2C3CC(C)C4=CC(=O)CCC4(C)C3C(=O)CC12C (stereo unspecified)	.	-0.1%	.	.	-1.4%
COc1ccc(N2CCn3c2nc2c3c(=O)n(CCCc3ccccc3)c(=O)n2C)c(OC)c1	?	9.9%	20.6µM*	-18.1%	0.3%
O=C(CNC(=O)c1ccc(-c2ccccc2)cc1)OCc1ccc(Br)cc1	-34.6%	0.0%	?	-4.5%	-13.3%
COc1cc(/C=C2\SC(=Nc3ccccc3OC)NC2=O)ccc1O	14.0%	8.2µM*	?	1.4%	20.6µM*
C/C(N)=C(/C#N)C(=O)CSc1nc2ccccc2c(=O)n1-c1ccc(C)c(Cl)c1	?	23.5%	6.51µM*	-19.4%	12.1%
COc1cnc(-c2ccccn2)nc1N(C)C	17.8µM*	13.4%	?	?	18.4µM*
Nn1c(SCC(=O)Nc2cccc(Br)c2)nnc1C1CC1	.	14.0%	?	.	-3.7%
Cc1ccccc1C(=O)N/N=C/c1cccc2ccccc12	-44.3%	1.2%	?	-9.7%	-10.5%
Cc1nc(-c2ccc(Cl)cc2)sc1C1(C)CC(c2ccc(F)cc2)=NO1 (stereo unspecified)	23.9%	10.3µM*	?	-2.2%	-3.1%
CC(C)Cc1nc(NCCN2CCOCC2)c(C#N)c2c1COC(C)(C)C2	-20.1%	-3.2%	?	2.6%	-1.7%
O=C(NC(Nc1nc2ccc([N+](=O)[O-])cc2s1)(C(F)(F)F)C(F)(F)F)c1ccccc1Cl	6.31µM*	20.6µM*	?	0.891µM*	?
CNC(=O)c1[nH]cnc1C(=O)Nc1ccccc1C	11.2µM*	-3.9%	?	7.94µM*	-7.3%
O=C(COC(=O)/C=C/c1ccccc1)NC1CCCCC1	.	-3.4%	8.8%	.	-2.8%
CCc1cc(C(=O)NNC(=S)NCC2CCCO2)cs1 (stereo unspecified)	15.8µM*	-7.0%	18.2%	-4.7%	-11.1%
COc1cc(-c2nc(-c3ccc4c(c3)-c3ccccc3S4(=O)=O)c(-c3ccccc3)[nH]2)cc(OC)c1O	?	?	4.61µM*	4.47µM*	17.4%
O=C(Nc1cccc(S(=O)(=O)N2CCCC2)c1)c1ccco1	.	-8.5%	13.3%	.	9.7%
COc1cccc(NC(=O)CN(C)C(=O)c2cc(-c3ccc(C)o3)nc3ccccc23)c1	.	9.5%	6.51µM*	.	14.5%
Cc1[nH]n(-c2ccccc2)c(=S)c1C=Nc1cccc([N+](=O)[O-])c1	1.78µM*	?	1.1%	7.08µM*	15.2%
O=C(NC1CCCC1)c1cc2nc(-c3ccccc3)cc(-c3ccccc3)n2n1	?	?	?	-3.4%	-3.0%
Nc1cccc2c1CN(C1CCC(=O)NC1=O)C2=O (stereo unspecified)	-14.2%	4.4%	.	-2.4%	-1.2%
C=CCOc1c(Cl)cc(CNn2cn[nH]c2=S)cc1OC	8.91µM*	2.0%	2.3%	?	-9.5%
COC(=O)c1cc(-c2ccc(C)o2)nc2ccccc12	?	23.1µM*	0.0%	?	16.4µM*
COC(=O)c1ccc(-c2nc3cc(Cl)c(N)cc3s2)cc1	5.01µM*	0.651µM*	?	-9.7%[0.365 µM]	?
CCOc1ccc(OCC)c(NC(=O)CN(C)S(=O)(=O)c2ccc3nc(C)sc3c2)c1	27.5%	20.6µM*	?	-0.3%	-1.2%
COc1cnc(-c2ccccn2)nc1Oc1cccc(Cl)c1	2.82µM*	0.9%	?	15.8µM*	3.4%

From PubChem BioAssay
